Screening results (PubChem BioAssay)
Tat transport: inhibitors of E. coli Tat protein transport. E. coli MC4100 TorA-mCherry Tat export, fluorescence. inhibition, % at 10 µM. AID 488895. actives 0.036% (n = 340,000);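 active = mean replicate inhibition at least 50% and at least half of replicates individually reaching 50%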;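 note: exported cargo escapes ClpAP degradation while cytoplasmic cargo is degraded and loses fluorescence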
phage Ecoli inh: E. coli growth loss with phage present; growth absorbance; inhibition, % at 11.9 µM; actives 0.26% (n = 360,000); in the data active = inhibition above about 11%
E coli growth-1: counter-screen for AddAB inhibitors: E. coli growth inhibition; E. coli V3065 growth, OD600 absorbance, 18 h; inhibition, % at 11.9 µM; actives 0.27% (n = 330,000);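 active = inhibition above the campaign's mean inhibition across all tested compounds plus 3 SD, cut at about 9.9% in these data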;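 note: uninfected addAB+ strain grown without phage in ampicillin broth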
E coli growth-2: blocks Escherichia coli growth; AID 1053175; actives 0.21% (n = 330,000); OD600, 23 h; stronger effect = lower value; OD600 absorbance (no concentration beside the values);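 active = OD600 absorbance below the run mean of sample wells minus 3.6 SD, in any replicate, cut at about 0.56 in these data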
AddAB inh: less growth of phage-infected E. coli with AddAB | E. coli expressing H. pylori AddAB, absorbance growth | inhibition, % at 11.9 µM | actives 0.29% (n = 330,000) | AID 435030; in the data active = inhibition above about 12%
Large screens that a line does not name were inactive. An excerpt weighted towards active compounds, which were near 0.5% of everything screened.

CCc1cccc2c1Sc1ccccc1CC2N1CCNCC1 (configuration not stated)	none
COC(=O)Cn1cnc2sc(C)c(S(=O)(=O)N3CCN(c4ccccc4OC)CC3)c2c1=O	none
COc1ccc(C(=O)c2ccc3oc(-c4ccc(OC)cc4)c(-c4ccc(O)cc4)c3c2)cc1	none (no result: E coli growth-2)
COc1cccc(C(NC(C)=O)c2ccc3cccnc3c2O)c1 (configuration not stated)	none (no result: E coli growth-2)
O=C(COc1cccc2cccnc12)Nc1nccs1	none
CCN1/C(=C/c2ccc3cc(C)ccc3[n+]2CC)Sc2cc(C)ccc21	E coli growth-2 0.35 (no result: E coli growth-1, AddAB inh)
CNC(=O)c1ccc(Nc2nnc(-c3ccc(C(N)=O)cc3)c3ccccc23)cc1	none
CC(CC(C)C)=NNS(=O)(=O)c1ccc(C)c([N+](=O)[O-])c1	none (no result: Tat transport, phage Ecoli inh, E coli growth-1, AddAB inh)
O=[N+]([O-])c1ccccc1Nc1c2ccccc2nc2ccccc12	none
CC(C)(C)C(=O)Nc1ccc(Sc2ccc([N+](=O)[O-])cc2)cc1	none
Cc1ccc2c(c1)S/C(=C\c1cccc[n+]1C)N2CCO	none
Nn1c(SCc2cccc(F)c2)nnc1-c1ccncc1	none
NCC12CC3CC(C1)CC(c1ccc(Cl)cc1)(C3)C2	E coli growth-2 0.51
O=[N+]([O-])c1ccc(C=NN=Cc2ccc([N+](=O)[O-])o2)o1	none (no result: Tat transport, phage Ecoli inh, E coli growth-1, AddAB inh)
O=C(c1ccc(O)c(Br)c1)c1cc(Br)ccc1O	E coli growth-2 0.39 (no result: E coli growth-1, AddAB inh)
CCCCn1c(N)c(N(CCOC)C(=O)c2cc(-c3ccc(F)cc3)nc3ccccc23)c(=O)[nH]c1=O	none
Cc1cc(C)nc(Nc2cccc(C(F)(F)F)c2)n1	none
CCN1CSC(=S)N(Cc2ccc(OC)cc2)C1	E coli growth-2 0.495
Cc1ccc(Cl)cc1NC(=O)CC(O)(C(F)(F)F)C(F)(F)F	E coli growth-1 11.3
COC1C=CO[C@@]2(C)Oc3c(C)c(O)c4c(O)c(c(C=NN5CCN(C)CC5)c(O)c4c3C2=O)NC(=O)C(C)=CC=CC(C)C(O)C(C)C(O)C(C)C(OC(C)=O)C1C (some centres not stated)	E coli growth-2 0.074 (no result: Tat transport, phage Ecoli inh, E coli growth-1, AddAB inh)
NC1=C(Br)C(=O)c2ncccc2C1=O	phage Ecoli inh 35 (no result: E coli growth-1, E coli growth-2, AddAB inh)
O=C(Nc1ccccc1)Nc1ccc2nnsc2c1	E coli growth-2 0.4
CCCCn1nnnc1C(c1ccccc1)N1CCCN(Cc2ccc(F)cc2)CC1 (configuration not stated)	none (no result: Tat transport, E coli growth-1, E coli growth-2, AddAB inh)
O=C(NC1CC1)C1CCN(c2nc3ccccc3s2)CC1	none (no result: E coli growth-2)
Cc1ccc2c(c1)n([O-])c1c([n+]2=O)CCCC1	none
CCOc1ccc(Nc2c3ccccc3nc3ccccc23)cc1	E coli growth-2 0.52
Cc1c(CN2CCC(CO)(CCOc3ccccc3)CC2)c(=O)n(-c2ccccc2)n1C	none
O=C(c1cc2cc([N+](=O)[O-])ccc2oc1=O)N1CCOCC1	none
CN(C)CCn1nnnc1SCC1=C(C(=O)O)N2C(=O)C(NC(=O)Cc3csc(N)n3)C2SC1 (configuration not stated)	E coli growth-2 0.061 (no result: Tat transport, phage Ecoli inh, E coli growth-1, AddAB inh)
Cc1ccc(Nc2nc(N)c3ccccc3n2)cc1Cl	E coli growth-2 0.444
COc1ccc(C(NC(=O)c2cccnc2)c2cc(Cl)c3cccnc3c2O)cc1OC (configuration not stated)	phage Ecoli inh 20, E coli growth-1 23, AddAB inh 25
CC(=O)Nc1cccc(C(=O)/C=C/c2ccc[nH]2)c1	E coli growth-1 10.7
COc1ccc([N+](=O)[O-])cc1NC(=O)c1ccc(C)o1	none
CCC1OC(=O)C(C)C(OC2C[C@@](C)(OC)C(O)C(C)O2)C(C)C(OC2OC(C)CC(N(C)C)C2O)[C@](C)(OC)CC(C)C(=O)C(C)C(O)[C@]1(C)O (some centres not stated)	E coli growth-2 0.39 (no result: Tat transport, phage Ecoli inh, E coli growth-1, AddAB inh)
CCc1ccc(NC(=O)NNC(=O)c2cc3ccccc3cc2O)cc1	none
O=C1NC(Cc2ccccc2)C(=O)N1Cc1ccccc1 (configuration not stated)	none (no result: E coli growth-1, AddAB inh)
Cc1ccc(C(C[N+](=O)[O-])c2c(-c3ccccc3O)[nH][nH]c2=O)cc1 (configuration not stated)	E coli growth-2 0.52
O=C(Nc1ccncc1)c1cccc(S(=O)(=O)N2CCN(c3ccc(F)cc3)CC2)c1	none
CC[C@H]1OC(=O)[C@H](C)[C@@H](O[C@H]2C[C@@](C)(OC)[C@@H](O)[C@H](C)O2)[C@H](C)[C@@H](O[C@@H]2O[C@H](C)C[C@H](N(C)C)[C@H]2O)[C@](C)(O)C[C@@H](C)C(=NOCOCCOC)[C@H](C)[C@@H](O)[C@]1(C)O	E coli growth-1 11 (no result: E coli growth-2)
Cc1ccc(Nc2nc(NCc3ccco3)c3ccccc3n2)cc1	E coli growth-2 0.41
COc1ccc([N+](=O)[O-])cc1NC(=O)C(C)OC(=O)C1CCCC1 (configuration not stated)	none
CSc1nc2cc(Oc3cccc(Cl)c3Cl)c(Cl)cc2[nH]1	E coli growth-2 0.46
Cn1c(=O)n(CCCO)c(=O)c2c1nc1n2CCCN1Cc1ccccc1	none
CCCOc1ccc(C(=O)NNC(=S)NC(=O)CC)cc1	E coli growth-2 0.404
CC(C)c1ccc2c(c1)CCC1C(C)(CN)CCCC21C (configuration not stated)	E coli growth-2 0.48
O=C(O)CC1S/C(=N/N=Cc2ccccn2)NC1=O (configuration not stated)	none (no result: Tat transport, phage Ecoli inh, E coli growth-1, AddAB inh)
CCN(CC)S(=O)(=O)c1cccc(N=Nc2sc(N)nc2C)c1	none
CC(C)c1ccc2c(c1)C(N1CCNCC1)Cc1ccc(F)cc1S2 (configuration not stated)	E coli growth-2 0.128 (no result: Tat transport)
CC(C)(C)OC(=O)C[C@@H]1C/C=C\C[C@H](CC(=O)NCCO)C(=O)N2CCC[C@H]2COC1=O	none (no result: E coli growth-2)
Cc1cc(C(F)F)nn1CC(=O)NC1C(=O)N2C(C(=O)O)=C(CSc3nnnn3C)CSC12 (configuration not stated)	E coli growth-2 0.19
CC(C)CC(=O)Nc1ccc(C(=O)Nc2cccc(O)c2)cc1	none
CCOC(=O)c1ccccc1NC(=O)COC(=O)CCNS(=O)(=O)c1ccccc1	none
O=C(Nc1cccc(Cl)c1)Nc1ccc2c(c1)OCO2	E coli growth-2 0.53
c1ccc(CNc2nc(N3CCN(Cc4ccccc4)CC3)nc3ccccc23)cc1	E coli growth-2 0.48 (no result: Tat transport)
CCCCCCCCC(=O)N1CCN(c2cc3c(cc2F)c(=O)c(C(=O)O)cn3CC)CC1	E coli growth-2 0.42
CC(=CC(=O)OCCCCCCCCC(=O)O)CC1OCC(CC2OC2C(C)C(C)O)C(O)C1O (configuration not stated)	E coli growth-2 0.12 (no result: Tat transport, phage Ecoli inh, E coli growth-1, AddAB inh)
COc1ccc(C(Nc2ccc(S(=O)(=O)NCC3CCCO3)cc2)C(=O)NC(C)(C)C)cc1OC (configuration not stated)	none
O=C(/C=C1\C(=O)Nc2ccccc21)/C=C1\C(=O)Nc2ccccc21	E coli growth-2 0.51 (no result: E coli growth-1, AddAB inh)
Cn1nnnc1SCC1=C(C(=O)O)N2C(=O)C(NC(=O)C3CC3c3ccccc3)C2SC1 (configuration not stated)	none
CCCC(=O)NC(Nc1ccc(S(=O)(=O)Nc2cc(C)on2)cc1)(C(=O)OCC)C(F)(F)F (configuration not stated)	none
CN1CCC(NCCC(c2ccc(F)cc2)c2ccc(Cl)cc2)CC1 (configuration not stated)	E coli growth-2 0.51 (no result: E coli growth-1, AddAB inh)
O=C(Nc1ccccc1)Nc1ccc(Cl)c([N+](=O)[O-])c1	E coli growth-2 0.48
Cc1cc(N=Nc2ccccc2C(=O)O)c(C)c(C)c1O	E coli growth-1 10.0
CCn1cc(C(=O)O)c(=O)c2cc(Br)ccc21	E coli growth-2 0.557
COc1cc2nc(N(C)C)nc(N)c2cc1OC	none
CCN1/C(=C/c2ccc3cc(C)ccc3[n+]2CC)Sc2ccc3sccc3c21	E coli growth-2 0.33 (no result: phage Ecoli inh)
O=C1NCCOc2ccccc21	none (no result: Tat transport, E coli growth-1, E coli growth-2, AddAB inh)
Cc1nn(C(C)C(=O)NC2C(=O)N3C(C(=O)O)=C(CSc4nnnn4C)CSC23)cc1Cl (configuration not stated)	E coli growth-2 0.43
CC(C)N(Cc1ccccc1)C(=S)NCc1ccccc1	none
CCC(=O)c1ccc(N2CCN(C(=O)COc3ccc(F)cc3)CC2)c(F)c1	none
